Source: PubChem
Only some compounds are listed: those with a hit (about 2% of all), similar ones and a draw of the others.
CHRM4 agonist = CHRM4 agonism in calcium assay; P08173; CHO-K1 hM4/Gqi5, Fluo-8 calcium fluorescence; vehicle 0%, full acetylcholine response 100%; activation, % at 3 µM; 360,000 tested, 0.14% active;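 active means activation above the run mean over all test wells plus 3 SD, cut at about 32% in these data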;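 further: peak over basal fluorescence ratio per well then scaled between controls; 0% = DMSO wells and 100% = acetylcholine at EC100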
Target sequence (P08173 whole entry, looked up): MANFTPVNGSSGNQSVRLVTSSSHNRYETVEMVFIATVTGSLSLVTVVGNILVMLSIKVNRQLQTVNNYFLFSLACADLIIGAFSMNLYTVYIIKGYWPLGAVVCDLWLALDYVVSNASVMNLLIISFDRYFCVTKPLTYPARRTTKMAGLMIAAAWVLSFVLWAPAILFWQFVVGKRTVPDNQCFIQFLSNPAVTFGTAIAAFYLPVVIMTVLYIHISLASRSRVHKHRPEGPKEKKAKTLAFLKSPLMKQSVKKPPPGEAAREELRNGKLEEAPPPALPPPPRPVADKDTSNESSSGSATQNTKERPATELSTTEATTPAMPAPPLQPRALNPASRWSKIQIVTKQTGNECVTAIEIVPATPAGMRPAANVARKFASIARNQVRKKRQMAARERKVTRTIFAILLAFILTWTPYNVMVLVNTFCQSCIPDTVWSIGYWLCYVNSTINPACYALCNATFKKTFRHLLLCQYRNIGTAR
M1 PAM parental = nonselective activator or artifact in parental CHO-K1 calcium assay; ATP EC20, Fluo-8 calcium fluorescence; 0% at ATP EC20, 100% at ATP max; AID 602247; 360,000 tested, 0.02% active; activation, % at 3 µM;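 active means activation above the run cutoff, the mean activation of all test compounds plus 3 SD, cut at about 40% in these data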;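 further: peak over basal fluorescence ratio in a 140 s read after ATP addition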
CHRM4 PAM = positive allosteric modulators of human muscarinic M4 receptor; P08173; CHO-K1 hM4/Gqi5, Fluo-8 calcium fluorescence, ACh EC20; 0% = ACh EC20, 100% = maximal ACh; activation, % at 3 µM; 360,000 tested, 0.4% active; AID 624126;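 active means activation above its plate's cutoff, the mean activation of sample wells plus 3 SD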
M1 ag parental = M1 agonist counterscreen hit in parental CHO-K1 cells; Fluo-8 calcium fluorescence; scaled to maximal ATP response, vehicle zero; activation, % at 3 µM; 360,000 tested, 0.48% active; AID 602248; in the data active means activation above about 15%;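 further: untransfected CHO-K1 host cells lacking M1 receptor as counterscreen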
CHO-K1 Ca antag = M1 antagonist counterscreen hit in parental CHO-K1 cells | ATP-induced calcium, Fluo-8 fluorescence | inhibition, % at 3 µM | 360,000 tested, 0.6% active | AID 602250;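 active means inhibition above a per-plate cutoff, the plate's mean sample inhibition plus 3 SD, cut at about 24% in these data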;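 further: 0% = DMSO plus EC80 ATP and 100% = DMSO alone without ATP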
CHRM4 antagonist = blocks acetylcholine activation of human M4 receptor; P08173; CHO-hM4 cells, ACh EC80, Fluo-8 calcium fluorescence; inhibition, % at 3 µM; 360,000 tested, 0.73% active; AID 624125;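 active means inhibition above its plate's cutoff, the mean inhibition of sample wells plus 3 SD, cut at about 27% in these data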;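 further: 0% = acetylcholine EC80 with DMSO and 100% = DMSO without agonist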
Starred values were filed as active, the others as inactive.

Screening CC[N+](CC)(CC)CCOc1ccc(/C=C/c2ccccc2)cc1 returned CHRM4 agonist 1, M1 PAM parental -2, CHRM4 PAM -14, M1 ag parental 0, CHO-K1 Ca antag 3 and CHRM4 antagonist 27*.
COC(=O)c1ccccc1NC(=O)CN1CCC(NC(=O)c2ccc(C)cc2)CC1 was read as CHRM4 agonist -1, M1 PAM parental 15, CHRM4 PAM 11, M1 ag parental 0, CHO-K1 Ca antag -14 and CHRM4 antagonist 1.
`O=C1c2cccc3c([N+](=O)[O-])ccc(c23)C(=O)N1c1ccc(Cl)cn1` gave CHRM4 agonist 4, M1 PAM parental -12, CHRM4 PAM -13, M1 ag parental 0, CHO-K1 Ca antag 10 and CHRM4 antagonist 32*.
Screening N=c1occ(C(=O)c2cc(F)ccc2O)cc1C(=O)NC1CCCCC1 returned CHRM4 agonist 6, M1 PAM parental -15, CHRM4 PAM -6, M1 ag parental 5, CHO-K1 Ca antag 24* and CHRM4 antagonist 6.
C[C@@H]1[C@H]2CCCC[C@H]2CN(C(=O)OC(C)(C)C)[C@@H]1c1cn(Cc2ccccc2)c2ccc(F)cc12 was read as CHRM4 agonist 0, M1 PAM parental -10, CHRM4 PAM -3, M1 ag parental 0, CHO-K1 Ca antag -11 and CHRM4 antagonist -13.
For COc1ccc(C(=O)Nc2ccc(NS(=O)(=O)c3ccccc3)cc2)cc1OC the results were CHRM4 agonist 3, M1 PAM parental 8, CHRM4 PAM 1, M1 ag parental 2, CHO-K1 Ca antag -9 and CHRM4 antagonist 14.
`O=c1c2sccc2nc(SCc2cc(=O)n3cc(Cl)ccc3n2)n1-c1ccc(F)cc1` gave CHRM4 agonist 0, M1 PAM parental 25, CHRM4 PAM -8, M1 ag parental 15*, CHO-K1 Ca antag -7 and CHRM4 antagonist 3.
O=C1c2ccccc2C(=O)N1CC(=O)N1c2ccccc2Sc2ccccc21 was read as CHRM4 agonist 3, M1 PAM parental 14, CHRM4 PAM -1, M1 ag parental 2, CHO-K1 Ca antag -22 and CHRM4 antagonist 3.
`CC(=O)c1ccc(NC(=O)C(C)NCc2ccccc2Cl)cc1` (centres undefined) gave CHRM4 agonist 1, M1 PAM parental -14, CHRM4 PAM 14, M1 ag parental 0, CHO-K1 Ca antag -8 and CHRM4 antagonist -8.
`CCCc1nc2ccc(C(=O)OC)cn2c1Cc1cccc(F)c1` gave CHRM4 agonist -1, M1 PAM parental 1, CHRM4 PAM 6, M1 ag parental 0, CHO-K1 Ca antag 6 and CHRM4 antagonist -3.
Cc1cccc(Nc2nc(N)nc(CCl)n2)c1 was read as CHRM4 agonist 0, M1 PAM parental -3, CHRM4 PAM -3, M1 ag parental 20*, CHO-K1 Ca antag 4 and CHRM4 antagonist -5.
COc1ccc(CN(C)C(=O)c2ccc(OCC(=O)Nc3cccc(C(F)(F)F)c3)c(OC)c2)cc1 was read as CHRM4 agonist 16, M1 PAM parental -4, CHRM4 PAM -12, M1 ag parental 9, CHO-K1 Ca antag 18 and CHRM4 antagonist 31*.
`O=C(NCCc1ccccc1)C1CCN(S(=O)(=O)c2ccc(-n3cnnn3)cc2)CC1` gave CHRM4 agonist 2, M1 PAM parental 18, CHRM4 PAM 0, M1 ag parental 1, CHO-K1 Ca antag -4 and CHRM4 antagonist 14.
`COCCN(C(=O)COC(=O)c1nc(Cl)ccc1Cl)c1c(N)n(Cc2ccccc2)c(=O)[nH]c1=O` gave CHRM4 agonist 0, M1 PAM parental -21, CHRM4 PAM -6, M1 ag parental 1, CHO-K1 Ca antag 0 and CHRM4 antagonist 27*.
For COc1ccc(NC(=O)C(=O)NCCCO)cc1Cl the results were CHRM4 agonist 5, M1 PAM parental 21, CHRM4 PAM 5, M1 ag parental 4, CHO-K1 Ca antag -5 and CHRM4 antagonist -5.
Cc1ccc2nc(NCCNC(=O)c3ccccc3)c(C#N)cc2c1 was read as CHRM4 agonist 0, M1 PAM parental -19, CHRM4 PAM -14, M1 ag parental -1, CHO-K1 Ca antag 14 and CHRM4 antagonist 51*.
Screening Cc1ccc(-n2cc(C(C)(C)C)[nH]c2=S)cc1 returned CHRM4 agonist -1, M1 PAM parental -5, CHRM4 PAM -6, M1 ag parental 0, CHO-K1 Ca antag 26* and CHRM4 antagonist 0.
Screening Cc1cc2cc3c(cc2nc1SCc1ccccn1)OCCO3 returned CHRM4 agonist 0, M1 PAM parental 2, CHRM4 PAM 4, M1 ag parental 2, CHO-K1 Ca antag -5 and CHRM4 antagonist -7.
Screening Cc1ccccc1S(=O)(=O)NC(=O)C1(C)CCN1C(=O)C/C=C/c1ccccc1 (centres undefined) returned CHRM4 agonist 0, M1 PAM parental -6, CHRM4 PAM -13, M1 ag parental 0, CHO-K1 Ca antag -7 and CHRM4 antagonist 85*.
Screening Cn1nc(C(C)(C)C)cc1C(=O)NCc1ccc(N2CCCC2=O)cc1 returned CHRM4 agonist 13, M1 PAM parental -8, CHRM4 PAM -1, M1 ag parental 11, CHO-K1 Ca antag 29* and CHRM4 antagonist 9.
Screening COC(=O)c1cc(S(=O)(=O)N2CCC(c3cc(OC)ccc3OC)C2)c[nH]1 (centres undefined) returned CHRM4 agonist 13, M1 PAM parental -7, CHRM4 PAM -8, M1 ag parental 16*, CHO-K1 Ca antag 10 and CHRM4 antagonist 12.
Screening CCN1CCN(C(=O)/C=C/c2ccc(F)cc2)CC1 returned CHRM4 agonist 1, M1 PAM parental 14, CHRM4 PAM -1, M1 ag parental 1, CHO-K1 Ca antag -17 and CHRM4 antagonist 3.
`CC(=O)c1ccc(N2CCN(C(=O)/C=C/c3ccc(S(=O)(=O)N4CCOCC4)cc3)CC2)cc1` gave CHRM4 agonist 2, M1 PAM parental 9, CHRM4 PAM 2, M1 ag parental 1, CHO-K1 Ca antag -10 and CHRM4 antagonist -2.
`Clc1cccc(Cl)c1Cn1cnc2c(N3CCCCCC3)ncnc21` gave CHRM4 agonist -1, M1 PAM parental 20, CHRM4 PAM 16, M1 ag parental 0, CHO-K1 Ca antag -20 and CHRM4 antagonist -1.
`COc1cccc(/C=C2\SC(=S)N(CCCC(=O)N3CCCCC3CCO)C2=O)c1` (centres undefined) gave CHRM4 agonist 23, M1 PAM parental 9, CHRM4 PAM -13, M1 ag parental 15*, CHO-K1 Ca antag -1 and CHRM4 antagonist 4.
Screening COc1ccc(N2CCN(C(=O)CCC(=O)N3CCOc4ccc(Cl)cc43)CC2)cc1 returned CHRM4 agonist 8, M1 PAM parental 20, CHRM4 PAM 0, M1 ag parental 3, CHO-K1 Ca antag -10 and CHRM4 antagonist -3.
For NC(=O)c1ccsc1NC(=O)COC(=O)CCCOc1ccccc1 the results were CHRM4 agonist 22, M1 PAM parental -3, CHRM4 PAM -8, M1 ag parental 14, CHO-K1 Ca antag 17 and CHRM4 antagonist 7.
